# PKA-R1A act: PKA-R1A complex activation; activation, % at 11.4 µM; hit rate 0.083% among 340,000; PKA-R1A dissociation, Cy5-IP20 fluorescence polarization; scaled: DMSO 0%, 113 µM cGMP 100%;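 active = percent activation above the mean of all tested compounds plus 3 SD, cut at about 19% in these data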;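 note: higher means more PKAc released from R1A so a rise in polarization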
# Neddylation inh: cullin neddylation inhibition. P61081+Q13564. TR-FRET cullin neddylation, biochemical. inhibition, % at 25 µM. hit rate 0.58% among 360,000; in the data active = inhibition above about 36%
# Target sequence (P61081 whole entry, looked up): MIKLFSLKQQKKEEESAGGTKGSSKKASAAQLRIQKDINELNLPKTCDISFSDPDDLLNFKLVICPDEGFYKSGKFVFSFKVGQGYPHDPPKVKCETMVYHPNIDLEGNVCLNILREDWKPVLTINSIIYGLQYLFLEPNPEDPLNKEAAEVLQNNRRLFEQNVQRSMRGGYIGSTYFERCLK
# Target sequence (Q13564 whole entry, looked up): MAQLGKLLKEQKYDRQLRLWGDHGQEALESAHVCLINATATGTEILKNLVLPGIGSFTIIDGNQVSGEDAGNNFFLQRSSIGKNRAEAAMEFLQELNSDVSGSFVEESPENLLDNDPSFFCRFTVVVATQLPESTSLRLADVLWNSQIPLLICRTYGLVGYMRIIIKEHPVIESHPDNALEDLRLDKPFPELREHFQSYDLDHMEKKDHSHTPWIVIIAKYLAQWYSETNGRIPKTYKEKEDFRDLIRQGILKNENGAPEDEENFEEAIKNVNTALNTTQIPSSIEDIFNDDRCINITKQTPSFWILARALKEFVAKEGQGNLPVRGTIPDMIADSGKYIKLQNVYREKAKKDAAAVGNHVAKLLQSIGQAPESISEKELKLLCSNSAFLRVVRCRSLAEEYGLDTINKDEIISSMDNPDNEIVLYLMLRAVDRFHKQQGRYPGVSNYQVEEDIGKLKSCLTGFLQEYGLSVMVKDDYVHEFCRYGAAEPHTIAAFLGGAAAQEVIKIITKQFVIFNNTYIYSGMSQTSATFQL
# PKA-R2B activ: activates the human PKA-R2B holoenzyme complex. PKA-R2B holoenzyme dissociation, Cy5-IP20 fluorescence polarization; R2B truncated from residue 108, S112A mutant; 0% DMSO only, 100% 113 µM cGMP. activation, % at 11.4 µM. hit rate 0.079% among 340,000;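 active = activation above a cutoff set at the mean over all compounds plus 3 SD, cut at about 18% in these data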;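 note: higher means more holoenzyme dissociation and a rise in polarization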
# Rpn11 inh: blocks the human proteasome subunit Rpn11; O00487; human 26S proteasome, Ub4-pepOG fluorescence polarization; 20S core pre-blocked with epoxomicin; calls only at 20 µM; hit rate 0.59% among 360,000;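 active = inhibition at 20 µM, scaled to each plate's controls, above about 33%, limit read from the data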
# Neddyl inh conf: confirmation of human cullin neddylation inhibitors; shares compounds with Neddylation inh; TR-FRET cullin neddylation biochemical assay; calls only at 25 µM; hit rate 13% among 1,800; AID 652217; in the data active = inhibition above about 40%;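 note: neddylation substrate is the cullin 1 ring ligase complex with SKP2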
# Starred values were filed as active, the others as inactive; i = inactive; . = no result shown; + = active, no number. Most compounds without a hit are left out; they make up all but 1.3% or so of the library.
SMILES,PKA-R1A act,Neddylation inh,PKA-R2B activ,Rpn11 inh,Neddyl inh conf
COc1cccc(/C=C/C(=O)OCC(=O)Nc2cccc(S(=O)(=O)NC3=NCCCCC3)c2)c1,8,42*,-3,i,.
Cc1ccc(C)c(OCC(=O)N/N=C/c2ccc(N3CCOCC3)cc2)c1,11,48*,5,i,+
COCCN(C(=O)COC(=O)CCS(=O)(=O)c1ccccc1)c1c(N)n(Cc2ccccc2)c(=O)[nH]c1=O,-9,8,4,i,.
Cn1ncc2cc3c(Nc4ccc(Cl)cc4)cccc3nc21,.,57*,.,i,+
Nc1ccc2oc3ccccc3c2c1,8,42*,-5,i,i
O=C(N/N=C/c1ccc2cccnc2c1)c1nc2ccccc2c(=O)[nH]1,2,46*,3,i,i
CCOc1ccc(/C=C2/SC(=S)N(C(C(=O)O)c3ccccc3)C2=O)cc1OCC (stereo not drawn),-2,2,9,i,.
COc1ccc(C2=Cc3ccccc3C(CC(=O)C3CC3)N2c2ccc(-c3cc(OC)c(OC)c(OC)c3)cc2)cc1 (stereo not drawn),.,42*,.,.,i
Cn1nnnc1SCC(=O)NC(=O)c1cccc([N+](=O)[O-])c1,-9,-12,-8,i,.
O=C(COC(=O)Cn1[nH]c(=O)c2ccccc2c1=O)NNC(=O)c1ccccc1,13,-4,2,i,.
COC(=O)c1sc2nc3c(cc2c1N)COC(C)(C)C3,-10,52*,-5,i,+
COc1ccc(OC)c(NC(=O)Nc2c(O)ccc3ccccc23)c1,-3,6,-8,i,.
CS(=O)(=O)c1ccc(Cl)c(NC(=O)COC(=O)CCCN2C(=O)c3cccc4cccc(c34)C2=O)c1,2,50*,-1,i,i
C/C(N)=C(/C#N)C(=O)CSc1nnnn1-c1ccc(C)cc1,-5,-10,5,i,.
Cc1ccc(-n2nnnc2-c2cccs2)cc1[N+](=O)[O-],-1,51*,-4,i,i
CCc1ccccc1Cn1c(=O)oc2cccnc21,13,48*,-12,i,i
CN(N=Nc1nc[nH]c1C(=O)NN)C1CCCCC1,-14,7,9,i,.
Cc1cccc(N=Cc2cc3c(cc2[N+](=O)[O-])OCO3)c1,-3,12,-11,i,.
O=C1CCCC(O)=C1N=Nc1ccc(Cl)c(Cl)c1,-5,-51,-18,i,.
CN(C)C(CNC(=O)c1ccc2[nH]c(=O)c(=O)[nH]c2c1)c1ccco1 (stereo not drawn),8,52*,2,i,.
CC(=O)OCCc1[nH]c2ccccc2c1C,-2,-15,4,i,.
COc1ncccc1-c1nnn(-c2ccc(Cl)nc2)n1,-7,31*,-6,i,i
CC(C)C[C@@H](CSc1ccc(Br)cc1)N1CCN(CCc2ccccc2)CCC1=O,-1,-2,-10,i,.
CC(C)(C)c1ccc(OCC(=O)N/N=C/c2ccc(N3CCOCC3)cc2)cc1,-13,54*,2,i,i
COc1cccc(CN(C)C(=O)CSc2nc3ccccc3[nH]2)c1OC,-9,-4,-5,i,.
SMILES,PKA-R1A act,Neddylation inh,PKA-R2B activ,Rpn11 inh,Neddyl inh conf
COC(=O)[C@@]1(C(C)C)N=C(c2cc(OC)c(OC)c(OC)c2)[C@]2(O1)C(=O)N(Cc1ccc(OC)cc1)c1ccc(Br)cc12,.,-6,.,.,.
CC1=Nc2ccccc2/C1=C/c1sc(=N)n(-c2nccs2)c1O,-12,-41,3,+,.
COc1cc2c(cc1OC)C1=C(C#N)CCC(=NC(=O)c3ccc(Cl)cc3)N1CC2,2,6,-10,i,.
O=C(Nc1cccc2nsnc12)c1ccc(F)cc1,2,35,6,i,.
Cc1nc(C(=O)N/N=C/c2[nH]ncc2Br)cs1,-9,42*,-6,i,i
COc1ccc2c(C(=O)CN3CCSCC3)c[nH]c2c1,-4,39*,-6,i,i
O=[n+]1cc(-c2cc3ccccc3o2)n([O-])c2c1CCCC2,-5,44*,11,i,i
COc1ccc2oc(C(=O)OCC(=O)NCc3ccc(OC)c(OC)c3)c(C)c2c1,4,43*,1,i,i
COc1cccc(OC)c1-c1nnc(-c2cn(C)c3ccccc23)o1,-3,45*,3,i,i
Cc1cccc(-n2ncc3c(NCc4ccccn4)ncnc32)c1,6,40*,-6,i,i
O=C(CN1CCN(c2ccccc2O)CC1)Nc1cccnc1Cl,-1,-1,-2,i,.
COc1cc(-c2cc(C(=O)N3CCCCCC3)c3ccccc3n2)cc(OC)c1OC,-10,50*,-2,i,.
Cc1ccc(N(C(=O)c2snc(C(N)=O)c2N)C(C(=O)NCC2CCCO2)c2ccc3ncccc3c2)cc1 (stereo not drawn),-2,43*,-6,i,i
c1ccc(Cn2ncc3c(Nc4ccccc4)ncnc32)cc1,-1,16,1,i,.
CCOC(=O)c1cn2nc(Oc3cccc(F)c3)ccc2n1,4,41*,6,i,i
COc1ccc(C(=O)Nc2ccc(NC(=O)c3cccs3)cc2)cc1Cl,4,40*,6,i,i
COc1ccc2oc(C(=O)OCC(=O)N3CCC(C)CC3)c(C)c2c1,0,.,5,i,.
c1cc2c3c(cccc3c1)C(N1CCOCC1)=N2,.,20,.,i,.
O=C1NN(c2ccccc2)C(=O)/C1=C/c1ccc(-c2ccc(C(=O)O)cc2)o1,-6,4,7,i,.
Cc1cc2[nH]c3ccccc3c2c(C)n1,1,40*,2,i,i
COc1cc(/C=N/NC(=O)c2ccccc2O)ccc1OCC(=O)Nc1ccccc1,-5,.,7,i,.
CN(C(=O)COC(=O)c1ccc(-c2ccc(O)cc2)cc1)C1CCS(=O)(=O)C1 (stereo not drawn),-1,38*,-15,i,i
Cc1ccc(C(=O)Nc2sc3c(c2C(=O)O)CCC(C)C3)o1 (stereo not drawn),-6,53*,-4,i,.
COc1cc(OC)cc(C(=O)NC(C(=O)Nc2ccc3nc(C)sc3c2)C(C)C)c1 (stereo not drawn),5,10,-14,i,.
O=C(N/N=C/c1cnc(N2CCCCC2)s1)c1ccc(Cl)cc1,-4,46*,-14,i,+
CC(C)N1CCc2c(sc(NC(=O)c3ccc(C(=O)c4ccccc4)cc3)c2C(N)=O)C1,-12,-6,2,i,.
